Results on five compounds are retold here after PubChem BioAssay.

SMILES strings stand for the structures. “And” between values parts separate entries of the source, which are not always exact repeats. Identical values can stand only once. Results filed as inconclusive are left out. The source made the active and inactive calls.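 The calls were made as follows, unless noted: active = normalized viability below 100% at a tested concentration; inactive = the rest.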

Assay [1] is described as follows: viability loss in pontine glioma line – cell-based, SU-DIPG-XVII, MIPE5.0, CellTiter-Glo, qHTS, dose response (AID 1347060; cut-off not given, nearly all actives have AC50 up to about 26 µM;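 as to AC50: cells exposed to compound for 48 hours before viability readout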). The following applies: CellTiter-Glo ATP luminescence.
The nature of assay [2]: viability loss in pontine glioma line – cell-based, SU-DIPG-XIII, MIPE4.0, CellTiter-Glo, qHTS, dose response (AID 1347061; cut-off not given, nearly all actives have AC50 up to about 37 µM;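 also: cells exposed to compound for 48 hours before readout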). As to conditions: CellTiter-Glo ATP luminescence.
Assay [3] in a line: viability loss in pontine glioma line – cell-based, JHH-DIPG-1, MIPE4.0, CellTiter-Glo, qHTS, dose response (AID 1347062; cut-off not given, nearly all actives have AC50 up to about 27 µM;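 as to AC50: cells exposed to compound for two days before readout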). As to conditions: JHH-DIPG-1 viability, CellTiter-Glo ATP luminescence.
Assay [4] can be described thus: viability loss in pontine glioma line – cell-based, SU-DIPG-IV, MIPE4.0, CellTiter-Glo, qHTS, dose response (AID 1347063; cut-off not given, nearly all actives have AC50 up to about 30 µM;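 also: compound exposure lasted 48 hours before the viability readout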). The following applies: CellTiter-Glo ATP luminescence.
A short description of assay [5]: viability loss in pontine glioma line – cell-based, SU-DIPG-XIII, MIPE5.0, CellTiter-Glo, qHTS, dose response (AID 1347064; cut-off not given, nearly all actives have AC50 up to about 23 µM;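 as to AC50: cells exposed to compound for 48 hours before the viability read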). As to conditions: CellTiter-Glo ATP luminescence.
The nature of assay [6]: viability loss in pontine glioma line – cell-based, SU-DIPG-XXV, MIPE5.0, CellTiter-Glo, qHTS, dose response (AID 1347065; cut-off not given, nearly all actives have AC50 up to about 26 µM;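 also: cells exposed to compound for 48 hours before ATP readout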). The following applies: CellTiter-Glo ATP luminescence.
Assay [7] is described as follows: JHH-DIPG-1 glioma cell viability, MIPE5.0 library, CellTiter-Glo luminescence, qHTS (AID 1347067; cut-off not given, nearly all actives have AC50 up to about 26 µM;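 also: cells exposed to compound for 48 hours before readout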). The following applies: JHH-DIPG-1 glioma viability, CellTiter-Glo ATP luminescence.
Assay [8] in a line: growth inhibition of DIPG cells – cell-based, MIPE5.0 library, qHTS (AID 1347068; cut-off not given, nearly all actives have IC50 up to about 30 µM;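 also: cells exposed to compound for 48 hours before viability readout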). As to conditions: SU-DIPG-XXV viability.
A short description of assay [9]: growth inhibition of DIPG cells – cell-based, MIPE4.0 library, CellTiter-Glo luminescence, qHTS (AID 1347066; cut-off not given, nearly all actives have AC50 up to about 30 µM;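 also: cells exposed to compound for 48 hours before readout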). The following applies: SU-DIPG-VI viability, CellTiter-Glo ATP luminescence.
Assay [10] in a line: viability loss with induced miR-34 in A549 – imaging, A549 dox-inducible miR-34, nuclei and caspase counts, primary screen (AID 1347080;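 active = compounds whose cell count with miR-34 switched on is under 0.7 times the count with it off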). The following applies: A549 miR-34 inducible, Hoechst nuclei count, 48 h.
Assay [11] in a line: MELAS cybrid and Rieske KO viability enhancers – cell-based, MELAS cybrids, Rieske KO mouse fibroblasts, CellTiter-Glo, primary screen (AID 1508586;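 active = mean z-score across replicates of 1.96 or higher in either the MELAS or the Rieske mutant cell line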;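 also: z relative to plate mean and SD of compound and empty wells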). The following applies: low glucose.
Assay [12] is described as follows: compounds altering HSF1 focus formation in cells – imaging, Selleck Cancer Library (AID 1347162; in the data active = plate-normalised HSF1 focus index below about 0.46). As to conditions: human cells, HSF1 nuclear foci imaging, at 10 µM; SSMD: measured here: HSF1 foci SSMD mean; cell count: measured here: cell number; plate-normalised HSF1 focus index: stronger effect = lower value.
A short description of assay [13]: drug combination growth inhibition, ovarian cancer – cell-based, oncology-focused library, rucaparib conditional, profiling panel (AID 1508598). The following applies: patient-derived ovarian cancer cells, CellTiter-Glo viability, 144 h, stronger effect = lower value.
The mark [14] stands for this setting: stronger effect = lower value, cell number ratio, induced over uninduced.
Setting [15] is: measured here: relative caspase fold change +Dox/-Dox.
Where [16] appears, read: measured here: total cells with miR-34 induction, stronger effect = lower value.
[17] abbreviates: measured here: total cells without miR-34 induction.
The mark [18] stands for this setting: MELAS cybrid survival, CellTiter-Glo 48 h, stronger effect = higher value.
Where [19] appears, read: Rieske KO mouse fibroblast survival, CellTiter-Glo 72 h.

As for `NC(=O)Nc1cc(-c2ccc(CN3CCOCC3)cc2)sc1C(N)=O`, the AC50 in assay [1] is 1.32 µM (active); in assay [2], 18.7 µM (active); in assay [3], 20.9 µM (active); in [4] it was 16.6 µM (active); in [5], 13.2 µM (active); in assay [6], 0.934 µM (active). For the same compound, the AC50 in [7] is 5.25 µM (active). Moreover, the half-maximal inhibitory concentration (IC50) in [8] was 2.95 µM (active).
With `CCCCCCCN(CC)CCCC(O)c1ccc(NS(C)(=O)=O)cc1` (centres undefined), the call in assay [1], in assay [2], in assay [3], in assay [4], in assay [5] and in assay [6] was inactive. The compound was called inactive in assay [9] and in assay [7]. Besides, the fold change in assay [10] (setting [14]) is 0.916 (inactive); in assay [10] (setting [15]), 0.577. The figures for the cell count in assay [10] (setting [16]) and in assay [10] (setting [17]) were 7740 and 8450, respectively. In addition, the z-score in assay [11] (setting [18]) is -0.187 (inactive) and 0.657 (inactive); in assay [11] (setting [19]), 0.0673 and -0.0365.
Turning to `Cc1ccc(-c2ncn(-c3ccc(Nc4nccc(-c5cccc(N6CCOCC6)c5)n4)cc3)n2)cn1`, the AC50 in [1] was 2.35 µM (active); in [2], 0.0833 µM (active); in [3] it was 0.0935 µM (active); in [4] it was 0.118 µM (active); in [5], 2.63 µM (active); in assay [6], 2.95 µM (active). In assay [7], the AC50 was 2.63 µM (active). Further, the IC50 in [8] is 16.6 µM (active).
On to `CCCNC(=O)[C@H]1O[C@@H]1C(=O)N[C@H](C(=O)N1CCC[C@H]1C(=O)OC)C(C)CC` (some centres undefined), for which the AC50 in assay [1] is 16.6 µM (active); in [2] it was 16.6 µM (active); in assay [3], 16.6 µM (active); in assay [4], 16.6 µM (active); in assay [5], 11.8 µM (active); in assay [6] it was 13.2 µM (active). Also, the AC50 is 10.5 µM (active) in [9] and 11.8 µM (active) in [7]. Also, the results for the fold change in assay [10] (setting [14]) and in assay [10] (setting [15]) were 0.991 (inactive) and 1.21, respectively. Moreover, the cell count was 4190 in assay [10] (setting [16]) and 4230 in [10] (setting [17]).
As for `COC(=O)Nc1ccc(-c2nc(N3CCOCC3)c3cnn(C4CCN(C(=O)OC)CC4)c3n2)cc1`, the AC50 was 1.86 µM (active) in assay [1]; 0.0662 µM (active) in assay [2]; 0.187 µM (active) in assay [3]; 1.32 µM (active) in [4]; 2.63 µM (active) in [5]; 0.417 µM (active) in assay [6]. For the same compound, the results for the fold change in [10] (setting [14]) and in assay [10] (setting [15]) were 1.03 (inactive) and 0.692, respectively. Also, the cell count in assay [10] (setting [16]) came to 2420; in assay [10] (setting [17]), 2340; in [12] it was 6960. The same compound gave an SSMD in assay [12] of 1.11. The plate-normalised HSF1 focus index in assay [12] was 1.06 (inactive). In addition, the z-score in assay [11] (setting [18]) is 4.37 (active); in assay [11] (setting [19]) it was 0.522. For the same compound, the viability is 108% (inactive) in assay [13] (at 0.000305 µM, OCI-C5x cells, with rucaparib 10 µM, 100% = cells with rucaparib alone); 105% (inactive) in [13] (at 0.000305 µM, OCI-C5x cells, without rucaparib); 94.1% (active) in assay [13] (at 0.000305 µM, OCI-P5x cells, with rucaparib 20 µM, 100% = cells with rucaparib alone); 90.5% (active) in [13] (at 0.000305 µM, OCI-P5x cells, without rucaparib); 127% (inactive) in [13] (at 0.00122 µM, OCI-C5x cells, with rucaparib 10 µM, 100% = cells with rucaparib alone); 108% (inactive) in assay [13] (at 0.00122 µM, OCI-C5x cells, without rucaparib). The viability was 104% (inactive) in assay [13] (at 0.00122 µM, OCI-P5x cells, with rucaparib 20 µM, 100% = cells with rucaparib alone); 93.1% (active) in [13] (at 0.00122 µM, OCI-P5x cells, without rucaparib); 109% (inactive) in assay [13] (at 0.00488 µM, OCI-C5x cells, with rucaparib 10 µM, 100% = cells with rucaparib alone); 108% (inactive) in [13] (at 0.00488 µM, OCI-C5x cells, without rucaparib); 101% (inactive) in [13] (at 0.00488 µM, OCI-P5x cells, with rucaparib 20 µM, 100% = cells with rucaparib alone); 102% (inactive) in assay [13] (at 0.00488 µM, OCI-P5x cells, without rucaparib). For the same compound, the viability was 118% (inactive) in assay [13] (at 0.0195 µM, OCI-C5x cells, with rucaparib 10 µM, 100% = cells with rucaparib alone); 117% (inactive) in assay [13] (at 0.0195 µM, OCI-C5x cells, without rucaparib); 106% (inactive) in assay [13] (at 0.0195 µM, OCI-P5x cells, with rucaparib 20 µM, 100% = cells with rucaparib alone); 104% (inactive) in assay [13] (at 0.0195 µM, OCI-P5x cells, without rucaparib); 115% (inactive) in [13] (at 0.0781 µM, OCI-C5x cells, with rucaparib 10 µM, 100% = cells with rucaparib alone); 112% (inactive) in [13] (at 0.0781 µM, OCI-C5x cells, without rucaparib). Further, the viability in assay [13] (at 0.0781 µM, OCI-P5x cells, with rucaparib 20 µM, 100% = cells with rucaparib alone) was 97% (active); in assay [13] (at 0.0781 µM, OCI-P5x cells, without rucaparib), 101% (inactive); in assay [13] (at 0.313 µM, OCI-C5x cells, with rucaparib 10 µM, 100% = cells with rucaparib alone), 100% (inactive); in [13] (at 0.313 µM, OCI-C5x cells, without rucaparib), 114% (inactive); in assay [13] (at 0.313 µM, OCI-P5x cells, with rucaparib 20 µM, 100% = cells with rucaparib alone) it was 101% (inactive); in assay [13] (at 0.313 µM, OCI-P5x cells, without rucaparib), 106% (inactive). In addition, the viability in assay [13] (at 1.25 µM, OCI-C5x cells, with rucaparib 10 µM, 100% = cells with rucaparib alone) is 119% (inactive); in assay [13] (at 1.25 µM, OCI-C5x cells, without rucaparib) it was 116% (inactive); in assay [13] (at 1.25 µM, OCI-P5x cells, with rucaparib 20 µM, 100% = cells with rucaparib alone), 83.4% (active); in [13] (at 1.25 µM, OCI-P5x cells, without rucaparib) it was 103% (inactive); in assay [13] (at 5 µM, OCI-C5x cells, with rucaparib 10 µM, 100% = cells with rucaparib alone), 126% (inactive); in assay [13] (at 5 µM, OCI-C5x cells, without rucaparib), 120% (inactive). The viability was 70.5% (active) in assay [13] (at 5 µM, OCI-P5x cells, with rucaparib 20 µM, 100% = cells with rucaparib alone) and 99.3% (active) in [13] (at 5 µM, OCI-P5x cells, without rucaparib).
